# Assay outcomes as filed in PubChem.
# RGS7-Gao: modulates binding of RGS7 to human Galphao. P09471. Multiplexed bead flow cytometry; actives lie on both sides. binding response (% of control), % at 10 µM. 220,000 compounds, 0.35% hits. AID 1439; in the data active = binding response below about 49% or above about 150%; inconclusive = no clear call, values can overlap the other calls; inactive = in between;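 also: fluorescent Galphao held in activated GDP-AlF4 state binding bead-coupled RGS7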
# Target sequence (P09471 whole entry, looked up): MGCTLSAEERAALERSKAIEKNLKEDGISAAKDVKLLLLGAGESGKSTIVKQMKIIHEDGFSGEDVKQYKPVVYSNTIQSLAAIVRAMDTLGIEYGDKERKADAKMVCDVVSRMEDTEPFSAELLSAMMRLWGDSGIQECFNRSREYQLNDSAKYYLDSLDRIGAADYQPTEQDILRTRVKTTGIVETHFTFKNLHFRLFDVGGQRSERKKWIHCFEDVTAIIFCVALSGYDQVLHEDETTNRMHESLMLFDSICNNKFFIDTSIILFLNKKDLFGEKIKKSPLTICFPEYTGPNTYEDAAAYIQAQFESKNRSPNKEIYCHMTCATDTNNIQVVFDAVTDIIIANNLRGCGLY
# RGS16-Gao: modulates binding between human RGS16 and Galphao; 220,000 compounds, 0.38% hits; O15492+P09471; bead-based flow cytometry RGS16-Galphao binding, fluorescence; actives lie on both sides; binding response (% of control), % at 10 µM;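 also: Galphao activated by GDP with aluminum fluoride before binding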
# Avidin fluor: compound fluoresces at 488/530 nm on avidin beads. compound fluorescence 488/530 nm, flow cytometry; hits give high values. fluorescence (KMESF) at 10 µM. 220,000 compounds, 0.38% hits. AID 1775; in the data active = fluorescence above about 47
# GSH bead fluor: GSH bead compound fluorescence profile | GSH beads flow cytometry, compound fluorescence 488/530 nm; hits give high values | fluorescence (KMESF) at 10 µM | 190,000 compounds, 0.25% hits | AID 1776; in the data active = fluorescence above about 89;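 also: glutathione beads carrying GST-tagged Bcl family fusion proteins plus one bare bead set; values are compound well signal with DMSO vehicle wells as background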
# RGS8-Gao reg: regulators of human RGS8-Galphao interaction | P09471 | multiplexed bead flow cytometry, RGS8-Galphao binding; actives lie on both sides | response (percent of control binding), % at 10 µM | 220,000 compounds, 0.34% hits | AID 1423; in the data active = response below about 60% or above about 140%; inactive = in between;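 also: Galphao activated as the GDP aluminium fluoride complex binding bead-coupled RGS8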
# RGS4-Gao reg: modulates binding of RGS4 to human Galphao. P09471. Multiplexed bead flow cytometry; actives lie on both sides. binding response (% of control), % at 10 µM. 220,000 compounds, 0.33% hits. AID 1415; in the data active = binding response below about 49% or above about 150%; inactive = in between;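 also: fluorescent Galphao activated with aluminum fluoride binding bead-coupled RGS4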
# RGS4-Gao HTS: regulators of human RGS4-Galphao interaction | 1,600 compounds, 99% hits | multiplexed bead flow cytometry, RGS–Galpha-o binding | RGS4–Galpha-o binding response, % at 10 µM | AID 1504 | shares compounds with RGS16-Gao;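 also: fluorescently labeled Galpha-o bound to GDP with aluminium fluoride binding biotinylated RGS beads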
# Avidin counter: biotin-avidin bead binding disruption counter-screen | 1,700 tested, under 10 active | AID 1783 | inhibition, % at 10 µM | streptavidin beads, fluorescein-biotin binding, flow cytometry | shares compounds with RGS16-Gao;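 active = inhibition above 50%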;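 also: median green fluorescence of gated singlet beads compared with DMSO control wells; 0% = DMSO wells and 100% = complete loss of bead fluorescence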
# RGS8-Gao single: confirmation of regulators of human RGS8-Galphao interaction. shares compounds with RGS16-Gao. bead-based flow cytometry RGS8-Galphao binding, fluorescence; actives lie on both sides. binding response (% of control), % at 10 µM. 1,700 compounds, 3% hits. AID 1836; in the data active = binding response below about 72% or above about 130%; inactive = in between;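 also: Galphao activated as GDP AlF4 complex before binding bead RGS8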
# RGS7-Gao single: RGS7-Galphao interaction regulation, single point confirmation | 1,700 compounds, 7.8% hits | bead-based flow cytometry RGS7-Galphao binding; actives lie on both sides | response (percent of control binding), % at 10 µM | shares compounds with RGS16-Gao; in the data active = response below about 75% or above about 130%; inactive = in between;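 also: fluorescent Galphao activated with GDP and aluminum fluoride binding bead-coupled RGS7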
# RGS16-Gao single: confirmation of regulators of human RGS16-Galphao interaction | shares compounds with RGS16-Gao | response (% of control binding), % at 10 µM | 1,700 compounds, 4% hits | bead-based flow cytometry, RGS16-Galphao binding; actives lie on both sides; in the data active = response below about 74% or above about 130%; inactive = in between;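 also: Galphao activated as the GDP aluminium fluoride complex binding bead-coupled RGS16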
# RGS4-Gao confirm: RGS4-Galphao interaction regulation, single point confirmation; shares compounds with RGS16-Gao; RGS4-Galphao binding, multiplexed bead flow cytometry; actives lie on both sides; binding response (% of control), % at 10 µM; 1,700 compounds, 4% hits; in the data active = binding response below about 74% or above about 130%; inactive = in between
# RGS19-Gao conf: confirmation of regulators of human RGS19-Galphao interaction; shares compounds with RGS16-Gao; response (percent of control binding), % at 10 µM; 1,700 compounds, 5% hits; AID 1841; bead-based flow cytometry RGS19-Galphao binding; actives lie on both sides; in the data active = response below about 50% or above about 160%; inactive = in between;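 also: 100% = no compound control and 0% = blank background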
# Target sequence (P09471 whole entry, looked up): as above
# Target sequence (P49795 whole entry, looked up): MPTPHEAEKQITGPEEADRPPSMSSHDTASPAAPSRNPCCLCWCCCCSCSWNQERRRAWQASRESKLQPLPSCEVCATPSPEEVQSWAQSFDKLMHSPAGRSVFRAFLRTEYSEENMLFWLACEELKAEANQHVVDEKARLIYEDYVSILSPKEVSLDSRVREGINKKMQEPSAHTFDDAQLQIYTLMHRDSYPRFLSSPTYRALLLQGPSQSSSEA
# * = called active by the depositor; ? = inconclusive; . = no result shown; [ ] = remark or other dose. Sampled rows, rich in hits. Any-hit rate of the full collection: about 1.2%. Unless noted, no rule for the calls is given here.
SMILES,RGS7-Gao,RGS16-Gao,Avidin fluor,GSH bead fluor,RGS8-Gao reg,RGS4-Gao reg,RGS4-Gao HTS,Avidin counter,RGS8-Gao single,RGS7-Gao single,RGS16-Gao single,RGS4-Gao confirm,RGS19-Gao conf
COc1ccc(NC2(c3ccccc3)OC(=O)c3ccccc32)cc1 (centres undefined),.,.,.,14,.,.,.,0,105,104,105,104,111
C(#CC12CC3CC(CC(C3)C1)C2)CN1CCOCC1,101,109,10,11,107,108,.,.,.,.,.,.,.
Cc1ccc(C(=O)N/N=C/C=C/c2ccccc2)o1,230*[activator],116,36,20,98,113,113*,0,98,97,96,95,106
COc1cccc(NC(=O)c2ccccc2-c2nc(-c3ccccc3)no2)c1,87,88,15,36,91,88,.,.,.,.,.,.,.
O=C(Nc1ccccc1)N(CCCN1CCOCC1)Cc1cc2cc3c(cc2[nH]c1=O)OCCO3,99,101,34,22,101,103,.,.,.,.,.,.,.
Fc1ccc(-c2cc(C(F)(F)C(F)F)[nH]n2)cc1,?,164,79*,.,111,168*[activator],.,2,104,106,106,107,97
CCCc1cc(=O)oc2c3c(c4c(c12)OC(C)(C)C=C4)OC(C)C(C)C3O (centres undefined),?,-5.8*,0,.,10*,-6.7*,.,-2,107,111,108,110,112
COc1ccccc1OCCCCOc1ccccc1C(C)=O,7.4*,6.0*,-4,11,15*,18*,.,0,102,98,102,102,100
Cc1cc(C(=O)Nn2cnc3ccccc3c2=O)ccc1[N+](=O)[O-],90,90,6,11,97,92,.,.,.,.,.,.,.
Oc1ccc(C=NC2CCCCC2)cc1,?,94,8,.,96,92,.,.,.,.,.,.,.
C/C(=N\Nc1nc2ccc(Cl)cc2o1)c1ccccc1,?,100,9,.,100,99,.,.,.,.,.,.,.
Cc1ccc(S(=O)(=O)/N=C2/C=C(Sc3ncn[nH]3)C(=O)c3ccccc32)cc1,79,15*,6,8,64,87,87*,.,.,.,.,.,.
O=c1ccc2cc(O)c(O)cc2o1,58,38,3,19,59*,57,57*,2,94,91,91,89,86
CSc1ccc(C2C(C#N)=C(N)Oc3c2ccc(=O)c2c(C)oc(C)c32)cc1 (centres undefined),254*[activator],473,93*,159*,132,180*[activator],.,2,99,96,101,100,98
NC(CC(=O)O)c1ccc(Br)cc1 (centres undefined),105,179*[activator],5,10,125,107,107*,0,102,103,102,103,104
Cc1cccc(CSc2ncccc2C(=O)O)c1,105,285*[activator],23,21,135,122,122*,2,96,93,91,93,70
Cc1ccc2nc(-c3cccnc3)c(NC3CCCCC3)n2c1,117,203*[activator],13,4,121,114,114*,-1,107,104,110,104,119
O=[N+]([O-])c1cc(S(=O)(=O)Nc2cccc(Cl)c2)ccc1N/N=C/c1ccc(N2CCOCC2)cc1,?,99,8,.,99,98,.,.,.,.,.,.,.
Fc1ccc(C(Nc2ccccn2)c2c[nH]c3ccccc23)cc1 (centres undefined),133,156,23,14,141*[activator],125,125*,0,104,103,102,103,111
CC(=O)COC(=O)CNC(=O)c1ccc(Br)cc1,137,.,2,33,167*[activator],138,138*,.,.,.,.,.,.
CS(=O)(=O)c1ccc(Cl)c(NC(=O)CCl)c1,97,101,6,14,100,99,.,.,.,.,.,.,.
Cc1cccc(/C(N)=N/OC(=O)C23CC4CC(CC(C4)C2)C3)c1,82,12*,1,13,56*,80,80*,-1,103,103,103,101,104
COc1cccc(Cn2c(Oc3ccccc3)nc3c2c(=O)n(C)c(=O)n3C)c1,90,-247*,1,43,86,83,83*,.,.,.,.,.,.
Cc1nnc(NC(=O)CSc2nnc(C)n2Cc2ccccc2)s1,102,84,3,14,96,105,.,.,.,.,.,.,.
Cc1cccc(-c2nc(CSCC(=O)NCCCN3CCOCC3)c(C)o2)c1,103,105,7,14,100,102,.,.,.,.,.,.,.
SMILES,RGS7-Gao,RGS16-Gao,Avidin fluor,GSH bead fluor,RGS8-Gao reg,RGS4-Gao reg,RGS4-Gao HTS,Avidin counter,RGS8-Gao single,RGS7-Gao single,RGS16-Gao single,RGS4-Gao confirm,RGS19-Gao conf
CC(NC(=O)CSc1ncccc1C(=O)O)C1CC2CCC1C2 (centres undefined),?,105,4,.,101,105,.,.,.,.,.,.,.
COc1ccc(Cc2nc(-c3ccc(Cl)cc3)no2)cc1,99,103,12,33,102,102,.,.,.,.,.,.,.
COc1ccc(N/C=C/C(=O)c2ccc(Cl)cc2)cc1,125,61,11,10,60*,128,128*,-1,99,102,104,102,100
CC(=O)Nc1nc(COc2ccccc2)cs1,99,96,7,20,97,101,.,.,.,.,.,.,.
N#Cc1ccc(OCC(=O)n2cc(C(=O)c3cc(Cl)cc(Cl)c3O)cn2)cc1,?,98,11,.,98,99,.,.,.,.,.,.,.
CCCc1nc(NC(=O)c2ccccc2)nc(NC(=O)c2ccccc2)n1,?,115,6,.,116,109,.,.,.,.,.,.,.
